Some test systems named below: NCI-H23 lung; NCI-H226 lung; HOP-62 NSCLC; NCI-H460 lung; HOP-92 NSCLC; NCI-H522 lung; A549/ATCC NSCLC; 786-0 renal; COLO 205 colon; DU-145 prostate; K-562 leukemia; MALME-3M melanoma; MDA-MB-231 breast; RXF 393 renal; SF-268 CNS; SF-295 CNS; SF-539 CNS; UACC-257 melanoma; M14 melanoma.
Common to all, as to assay: NCI-60 one-dose screen, 48 h (100 = growth as untreated, 0 = no growth, -100 = all killed)
What all share (conditions): 10 µM

About 83,000 compounds went through this panel and 20% of them were active in at least one assay; those are over-represented in the sample as a whole.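 96-well plates, one dose, 48 hours. Percent growth reported; active if below 10.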 Unmarked numbers belong to inactive results. Calls of active or inactive are those of the source.

In the case of `CC(=O)Nc1ccc2c(c1)C(=O)c1cccc(C(=O)O)c1-2`, the growth in the test with NCI-H23 lung is 104%; with NCI-H226 lung, 95.5%; with HOP-62 NSCLC it was 98.9%; in the test on NCI-H460 lung it was 98.1%; in the test on HOP-92 NSCLC, 96.6%; in the test with NCI-H522 lung it was 108%. Besides, the growth was 97.6% in the test on A549/ATCC NSCLC; 105% in the test with 786-0 renal; 114% in the test with COLO 205 colon; 116% in the test on DU-145 prostate; 115% with K-562 leukemia; 148% in the test on MALME-3M melanoma. Also, the growth in the test with MDA-MB-231 breast was 112%; in the test with RXF 393 renal, 109%; in the test on SF-268 CNS, 104%; in the test on SF-295 CNS it was 100%; in the test on SF-539 CNS, 106%; in the test on UACC-257 melanoma, 105%. In addition, in the test on M14 melanoma, the growth was 107%.

As to `O=S(=O)(Oc1ccc(-c2ccc3sccc3c2)cc1)c1ccccc1`, the growth in the test on NCI-H23 lung was 89%; with NCI-H226 lung, 92.5%; in the test with HOP-62 NSCLC it was 113%; in the test with NCI-H460 lung, 103%; in the test with HOP-92 NSCLC, 111%; with NCI-H522 lung, 87.3%. The growth in the test with A549/ATCC NSCLC is 100%; in the test on 786-0 renal it was 100%; with COLO 205 colon, 109%; with DU-145 prostate, 107%; in the test with K-562 leukemia, 89.6%; in the test with MALME-3M melanoma, 105%. The growth with MDA-MB-231 breast was 97.3%; in the test on RXF 393 renal it was 97.1%; in the test on SF-268 CNS, 105%; with SF-295 CNS, 93.9%; in the test on SF-539 CNS, 108%; in the test on UACC-257 melanoma, 104%. In the test with M14 melanoma, the growth was 114%.

In the case of `COc1cc(NC(=O)Nc2cnc(Nc3ccc(N4CCOCC4)cc3)nc2Oc2cccc(OC)c2)cc(OC)c1`, the growth in the test with NCI-H23 lung is 61.3%; with NCI-H226 lung, 7.06% (active); in the test with HOP-62 NSCLC, 32.1%; in the test with NCI-H460 lung, 23.9%; in the test with HOP-92 NSCLC, 4.67% (active); in the test on NCI-H522 lung it was 27.5%. The growth was 23.4% in the test with A549/ATCC NSCLC; -25.6% (active) in the test on 786-0 renal; 46.2% in the test on COLO 205 colon; 36.9% in the test with DU-145 prostate; 55.4% in the test on K-562 leukemia; 8.57% (active) with MALME-3M melanoma. The growth in the test on MDA-MB-231 breast was 16.9%; with RXF 393 renal it was -32.5% (active); with SF-268 CNS, 50%; with SF-295 CNS it was 34.6%; with SF-539 CNS it was -68.4% (active); in the test on UACC-257 melanoma it was 48%. The growth with M14 melanoma is 45.2%.

Regarding `CN(C)CCOc1ccccc1NC1=C(Cl)C(=O)C(Nc2ccccc2OCCN(C)C)=C(Cl)C1=O`, the growth in the test with NCI-H23 lung is 64.1%; in the test with NCI-H226 lung, 93.9%; in the test with HOP-62 NSCLC it was 110%; with NCI-H460 lung, 99.2%; in the test with HOP-92 NSCLC, 59.9%; in the test with NCI-H522 lung it was -53.3% (active). The growth in the test on A549/ATCC NSCLC is 84.7%; with 786-0 renal it was 74.8%; in the test with COLO 205 colon it was -62% (active); with DU-145 prostate, 84.7%; in the test on K-562 leukemia, -12.6% (active); in the test with MALME-3M melanoma it was 64.7%. Moreover, the growth is 53.1% with MDA-MB-231 breast; 68.5% in the test with RXF 393 renal; 86% with SF-268 CNS; 103% in the test on SF-295 CNS; 101% in the test on SF-539 CNS; 85.2% with UACC-257 melanoma. Moreover, the growth in the test with M14 melanoma was 92.9%.

For the molecule `CCNCC(=O)Nc1ccc(C(=O)OCC)cc1`, the growth in the test on NCI-H23 lung is 99.9%; in the test on NCI-H226 lung it was 109%; with HOP-62 NSCLC, 90.5%; with NCI-H460 lung it was 99.5%; in the test with HOP-92 NSCLC, 113%; in the test on NCI-H522 lung it was 88.7%. In addition, the growth in the test with A549/ATCC NSCLC was 103%; in the test with 786-0 renal it was 89.6%; with COLO 205 colon it was 108%; in the test with DU-145 prostate, 104%; in the test on K-562 leukemia it was 96.6%; in the test with MALME-3M melanoma it was 110%. Further, the growth was 119% in the test with MDA-MB-231 breast; 124% in the test on RXF 393 renal; 93.6% with SF-268 CNS; 102% in the test with SF-295 CNS; 100% in the test on SF-539 CNS; 96.7% in the test with UACC-257 melanoma. The growth with M14 melanoma is 102%.

Take `COc1cc(-c2nn(-c3cccc(NC(=O)CCN4CCN(c5ccccc5)CC4)c3)cc2-c2ccncc2)ccc1Cl`: the growth in the test on NCI-H23 lung is 24.5%; with NCI-H226 lung, 47.6%; in the test on HOP-62 NSCLC, 34.2%; in the test on NCI-H460 lung, 6.87% (active); in the test on HOP-92 NSCLC, 4.23% (active); with NCI-H522 lung, 10.1%. In addition, the growth with A549/ATCC NSCLC was 15.9%; in the test on 786-0 renal it was 2.45% (active); with COLO 205 colon it was -36.9% (active); in the test on DU-145 prostate it was 30.8%; in the test on K-562 leukemia, 11.3%; with MALME-3M melanoma, 38%. The growth in the test with MDA-MB-231 breast was 7.1% (active); in the test on RXF 393 renal it was -0.267% (active); in the test with SF-268 CNS, 30%; in the test with SF-295 CNS, 13.4%; in the test on SF-539 CNS, 30.2%; with UACC-257 melanoma, 29.1%. In addition, the growth in the test with M14 melanoma is 10.8%.

Take `CC(C)CCN(CCC(C)C)CC(=O)Nc1ccc(S(=O)(=O)c2ccc(NC(=O)CN(CCC(C)C)CCC(C)C)cc2)cc1`: the growth was 46.3% in the test with NCI-H23 lung; 76.7% with NCI-H226 lung; 67.5% in the test on HOP-62 NSCLC; 48.2% in the test with NCI-H460 lung; 75% in the test with HOP-92 NSCLC; -64.6% (active) with NCI-H522 lung. Further, the growth with A549/ATCC NSCLC was 53.7%; in the test with 786-0 renal, 18%; in the test on COLO 205 colon it was 29.6%; in the test with DU-145 prostate, 54%; in the test with K-562 leukemia, 3.86% (active); in the test with MALME-3M melanoma it was 19.4%. In addition, the growth is 31% with MDA-MB-231 breast; 24.9% with RXF 393 renal; 34.5% in the test on SF-268 CNS; 90.1% in the test with SF-295 CNS; 21.4% in the test on SF-539 CNS; 56.2% in the test on UACC-257 melanoma. In addition, the growth in the test with M14 melanoma is 31.6%.

On to `O=C(CN(C1CCCCC1)C1CCCCC1)Nc1ccc(S(=O)(=O)c2ccc(NC(=O)CN(C3CCCCC3)C3CCCCC3)cc2)cc1`, for which the growth in the test with NCI-H23 lung was -36.6% (active); in the test with NCI-H226 lung, 0.397% (active); with HOP-62 NSCLC, -21.4% (active); in the test with NCI-H460 lung it was -9.66% (active); with HOP-92 NSCLC it was -86.7% (active); in the test on NCI-H522 lung it was -74.4% (active). Further, the growth is 2.61% (active) in the test with A549/ATCC NSCLC; -82.7% (active) in the test on 786-0 renal; -70.6% (active) with COLO 205 colon; -47.9% (active) in the test on DU-145 prostate; -29.8% (active) with K-562 leukemia; -67.4% (active) in the test with MALME-3M melanoma. For the same molecule, the growth with MDA-MB-231 breast was -49.4% (active); in the test on RXF 393 renal it was -61.4% (active); with SF-268 CNS, -7.58% (active); in the test on SF-295 CNS, 14.4%; with SF-539 CNS it was -89.9% (active); in the test with UACC-257 melanoma, -17.9% (active). Moreover, in the test with M14 melanoma, the growth is -59.4% (active).

The values are drawn from PubChem BioAssay (NCI).
